# Experimental data taken from PubChem BioAssay AID2284357 (EPA ToxCast).
# Results filed as inconclusive are left out. The source made the active and inactive calls. The calls were made as follows: active = hit-call score of the fitted dose curve at least 0.9, where 1 is the maximum; inconclusive = response in the unintended direction; inactive = score below 0.9.
# Tested on: zebrafish Androgen Receptor (AR), gene 100005148
# Assay: ATG_zfAR_EcoTox2: Attagene TRANS-FACTORIAL EcoTox-2 HepG2 Assay for zebrafish Androgen Receptor (AR)
# Method: ATG_EcoTox2 is a cell-based, multiplexed assay created by modifying the existing Attagene TRANS-FACTORIAL system to include a panel of nuclear receptors from some or all the following species: human (Homo sapiens), african clawed frog (Xenopus laevis), rainbow trout (Oncorhynchus mykiss), japanese medaka (Oryzias latipes), and zebrafish (Danio rerio). The ECOTOX2-FACTORIAL format uses HepG2, a human liver cell line, with measurements taken at 24 hours after chemical dosing in a 24-well plate. ATG_zfAR_EcoTox2 is one of 29 assay components calculated in the ATG_EcoTox2 assay. It is designed to make measurements of mRNA induction, a form of inducible reporter, as detected with fluorescence intensity signals by Reverse transcription polymerase chain reaction (RT-PCR) and Capillary electrophoresis technology.The assay endpoint ATG_zfAR_EcoTox2 was analyzed in the positive analysis fitting direction relative to DMSO as the negative control and baseline of activity. Using a type of inducible reporter, measures of mRNA for gain-of-signal activity can be used to understand the reporter gene at the transcription factor-level as they relate to the gene AR. Furthermore, this assay endpoint can be referred to as a primary readout, because this assay has produced multiple assay endpoints where this one serves a reporter gene function. To generalize the intended target to other relatable targets, this assay endpoint is annotated to the nuclear receptor intended target family, where the subfamily is steroidal.
# Human liver HepG2 cells are transiently transfected with multiple reporter transcription units (MRTUs) in 6-well plates using FuGene 6 reagent (Roche; 3 ml FuGene/1 mg DNA). The MRTU constructs are regulated by a cis-regulating element (promoter). Each RTU expresses a GAL4-UAS that regulates the transcription of a nearby target reporter gene sequence. A major difference between the CIS and TRANS system is that in CIS activities of endogenous TFs are measured, whereas the TRANS assay evaluates changes in activities of exogenous, chimeric NR-Gal4 proteins. […] At the end of 24 hour incubation, total RNA was isolated using TriZol reagent (Invitrogen). The isolated RNA is then reverse-transcribed using oligo(dT) primer and Mo-MLV reverse transcriptase (Invitrogen) with DNAse I (Ambion) treatment for 30 min. The one-tenth of the produced cDNA was amplified by PCR using Taq DNA polymerase (Invitrogen) and two reporter sequence-specific primers. […] The fragments were purified using Qiaquick PCR columns (Qiagen), analyzed on an ABI 3130xL genetic analyzer (Applied Biosystems) with peak positions identified by using a set of X-rhodamine (ROX)-labeled MapMarker1000 molecular weight standards (BioVentures). […]
row,SMILES,outcome
1,CCCCOCN(C(=O)CCl)c1c(CC)cccc1CC,inactive
2,O=C(O)C(F)(F)C(F)(F)C(F)(F)C(F)(F)C(F)(F)C(F)(F)C(F)(F)F,inactive
3,O=P(Oc1ccccc1)(Oc1ccccc1)Oc1ccccc1,inactive
4,O=S(=O)(O)C(F)(F)C(F)(F)C(F)(F)C(F)(F)C(F)(F)C(F)(F)F,inactive
